Sampled rows, rich in hits. Any-hit rate of the full collection: about 2.6%.
NOD2 RIPK2 PPI – inhibitors of human NOD2-RIPK2 interaction; O43353; CHO BLA complementation NOD2-RIPK2, CCF4 ratio; inhibition, % at 4.98 µM; hit rate 0.38% among 360,000; in the data active = inhibition above about 21%
TLR9-MyD88 block – inhibitors of human TLR9-MyD88 binding. Q9NR96+Q99836. hit rate 0.21% among 340,000. inhibition, % at 4.98 µM. AID 504734. CHO BLA complementation TLR9-MyD88, CCF4 FRET ratio;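 active = inhibition above the mean over all tested compounds plus 3 SD, cut at about 21% in these data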
Target sequence (Q99836 whole entry, looked up): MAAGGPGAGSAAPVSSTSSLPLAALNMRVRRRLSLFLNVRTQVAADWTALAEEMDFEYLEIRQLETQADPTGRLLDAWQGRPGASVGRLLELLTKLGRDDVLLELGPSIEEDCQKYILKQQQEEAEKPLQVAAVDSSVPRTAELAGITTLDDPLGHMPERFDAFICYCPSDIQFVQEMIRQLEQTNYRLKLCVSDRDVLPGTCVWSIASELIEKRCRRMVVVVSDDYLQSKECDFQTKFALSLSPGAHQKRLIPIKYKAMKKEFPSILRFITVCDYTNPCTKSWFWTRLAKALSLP
Target sequence (Q9NR96 whole entry, looked up): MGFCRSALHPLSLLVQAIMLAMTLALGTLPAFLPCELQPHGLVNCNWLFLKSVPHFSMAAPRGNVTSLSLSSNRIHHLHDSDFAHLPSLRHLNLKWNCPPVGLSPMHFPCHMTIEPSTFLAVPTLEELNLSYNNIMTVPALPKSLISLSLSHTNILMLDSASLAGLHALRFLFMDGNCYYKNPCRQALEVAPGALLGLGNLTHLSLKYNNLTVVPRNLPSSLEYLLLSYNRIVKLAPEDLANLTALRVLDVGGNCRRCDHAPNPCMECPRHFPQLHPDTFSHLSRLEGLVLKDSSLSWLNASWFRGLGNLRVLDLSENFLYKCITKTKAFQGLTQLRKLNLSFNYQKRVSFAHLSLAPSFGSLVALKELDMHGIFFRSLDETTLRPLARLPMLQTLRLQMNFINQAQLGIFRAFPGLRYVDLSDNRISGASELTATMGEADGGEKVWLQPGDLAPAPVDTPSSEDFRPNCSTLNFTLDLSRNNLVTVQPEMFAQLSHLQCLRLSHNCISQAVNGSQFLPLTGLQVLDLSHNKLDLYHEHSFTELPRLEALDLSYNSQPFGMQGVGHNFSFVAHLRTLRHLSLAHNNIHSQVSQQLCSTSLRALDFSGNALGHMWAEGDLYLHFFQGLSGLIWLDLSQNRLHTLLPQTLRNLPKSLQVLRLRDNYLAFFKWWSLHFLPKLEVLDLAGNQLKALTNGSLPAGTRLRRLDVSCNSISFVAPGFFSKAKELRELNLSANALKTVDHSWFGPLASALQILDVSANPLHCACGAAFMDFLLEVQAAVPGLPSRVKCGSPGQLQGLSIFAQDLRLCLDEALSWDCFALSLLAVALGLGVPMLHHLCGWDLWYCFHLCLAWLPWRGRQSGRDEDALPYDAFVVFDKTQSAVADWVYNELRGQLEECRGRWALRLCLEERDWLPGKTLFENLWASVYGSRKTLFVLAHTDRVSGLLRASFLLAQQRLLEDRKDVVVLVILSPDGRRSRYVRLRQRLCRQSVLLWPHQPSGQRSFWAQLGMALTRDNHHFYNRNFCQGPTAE
TLR4 MyD88 comp – TLR4-MyD88 interaction inhibition in cells | O00206+Q99836 | AID 861 | inhibition, % at 8.4 µM | HeLa CL3-4 TLR4/MyD88 BLA complementation, FRET ratio | hit rate 0.18% among 200,000; in the data active = inhibition above about 25%
ABHD5 PLIN5 PPI – blocks binding of human ABHD5 to perilipin-5 | Q00G26+Q8WTS1 | Split G. princeps luciferase complementation, luminescence, 4 h | inhibition, % at 4 µM | hit rate 0.78% among 360,000 | AID 602281;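 active = inhibition above the mean inhibition across every tested compound plus 3 SD, cut at about 22% in these data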
Exocytosis inh – blocks lytic granule exocytosis. TALL-104 LAMP-1 surface exposure, flow cytometry; cells stimulated with thapsigargin and PMA. AID 651702. inhibition, % at 10 µM. hit rate 0.66% among 360,000;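 active = inhibition above about 55%, limit read from the data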
PRMT1 inh – PRMT1 (human) inhibition, primary screen; hit rate 1.3% among 370,000; Q99873; AID 652257; recombinant PRMT1, activity-based probe fluorescence polarization; inhibition, % at 2.79 µM;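 active = inhibition above about 21% made by adding two undisclosed values, limit read from the data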
PRMT1 confirm – confirmation of human PRMT1 inhibitors; inhibition, % at 2.79 µM; recombinant His-PRMT1, activity-based probe fluorescence polarization; shares compounds with PRMT1 inh; AID 687036; hit rate 42% among 3,300;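 active = mean inhibition across replicates above the hit cutoff derived for the earlier primary screen, cut at about 22% in these data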
Each line names hits and unclear results; the compound was inactive in the other large screens (follow-up assays come after a bar, where shown).

CCOc1ccc(N2C(=O)C3Sc4[nH]c(=O)sc4C(/C=C/c4ccccc4)C3C2=O)cc1 (stereo not given)	PRMT1 inh 27 | PRMT1 confirm inactive
COc1ccccc1C(=O)N/C(=C/c1ccco1)C(=O)Nc1cccc(C(=O)O)c1	PRMT1 inh 28 (no result: TLR4 MyD88 comp) | PRMT1 confirm inactive
Cc1cccc(C)c1NC(=O)COC(=O)CCc1c[nH]c2ccccc12	PRMT1 inh 30 (no result: TLR4 MyD88 comp) | PRMT1 confirm inactive
CCc1nc2ccc(C(=O)NCCN3CCNC3=O)cn2c1N(CC)CCOC	none (no result: TLR9-MyD88 block, TLR4 MyD88 comp)
CCCNC(=O)c1ccc2c(=O)c(O)c(-c3ccc(F)cc3)[nH]c2c1	none (no result: TLR4 MyD88 comp, PRMT1 inh)
Cc1cc(C)c(NC(=S)N(CCN(C)C)Cc2cccs2)c(C)c1	none
O=[N+]([O-])c1cccc(/C=N/n2c(COc3ccccc3)n[nH]c2=S)c1	none
COc1cc(C2c3sc(=O)[nH]c3SC3C(=O)N(c4ccc(Br)cc4)C(=O)C32)ccc1O (stereo not given)	none (no result: TLR4 MyD88 comp)
Cc1ccc(CNC(=O)CSc2c3c(nc4ccc(Cl)cc24)CCCC3)o1	PRMT1 inh 50.4 | PRMT1 confirm inactive
C=CCn1c(C)cc(C(=O)CSc2ccc(NC(C)=O)cc2)c1C	none
O=C(NNc1nc2ccccc2s1)c1ccc(F)cc1	none
COc1cccc(=O)c2c(C)n(CC(=O)c3ccccc3)c(C)c12	PRMT1 inh 36 | PRMT1 confirm inactive
C[C@H](CO)N1C[C@H](C)[C@@H](CN(C)C(=O)CCC(F)(F)F)OCc2cn(nn2)CCCC1=O	none (no result: NOD2 RIPK2 PPI, TLR9-MyD88 block, TLR4 MyD88 comp, ABHD5 PLIN5 PPI, Exocytosis inh)
Cc1oc(-c2ccc3c(c2)OCCO3)cc1C(=O)O	PRMT1 inh 42 | PRMT1 confirm inactive
Oc1cccc(CN2CCOCC2)c1O	PRMT1 inh 33 (no result: TLR4 MyD88 comp) | PRMT1 confirm inactive
CC(=O)Nc1ccc(NC(=O)CC2SC(=O)N(CC(=O)c3ccccc3)C2=O)cc1 (stereo not given)	PRMT1 inh 29 (no result: TLR4 MyD88 comp) | PRMT1 confirm inactive
CC1(C(=O)NC2CCCC2)CCC(=O)N1CCOc1ccccc1 (stereo not given)	none (no result: TLR9-MyD88 block, TLR4 MyD88 comp)
Cc1ccc(C2/C(=C(/O)c3ccc(Br)cc3)C(=O)C(=O)N2Cc2ccco2)o1 (stereo not given)	ABHD5 PLIN5 PPI 23, PRMT1 inh 35 | PRMT1 confirm inactive
COc1ccc(NC(=O)/C=C/C(=O)O)c([N+](=O)[O-])c1	PRMT1 inh 43 (no result: TLR4 MyD88 comp) | PRMT1 confirm inactive
COc1nc(OC)nc(N2CCC(C(=O)N(C)Cc3ccco3)CC2)n1	none (no result: NOD2 RIPK2 PPI, TLR9-MyD88 block, TLR4 MyD88 comp, ABHD5 PLIN5 PPI, Exocytosis inh)
O=C(CSc1nnc(-c2ccccn2)n1-c1ccccc1)Nc1ccc(OCc2ccccc2)cc1	none (no result: NOD2 RIPK2 PPI, TLR9-MyD88 block, TLR4 MyD88 comp, ABHD5 PLIN5 PPI, Exocytosis inh)
CCCC[C@H]1C2CC(OC(=O)Nc3ccc(C#N)cc3)C(C2)[C@H]2CCCCN21 (stereo not given in full)	none (no result: NOD2 RIPK2 PPI, TLR9-MyD88 block, TLR4 MyD88 comp, ABHD5 PLIN5 PPI, Exocytosis inh)
CCOC(=O)C(C(=O)OCC)c1cc(Br)c2noc3c2c1C(=O)c1ccccc1-3	Exocytosis inh 98, PRMT1 inh 32 | PRMT1 confirm 53
Cc1nnc(SCC2=C(C(=O)O)N3C(=O)C(NC(=O)COc4ccccc4)C3SC2)s1 (stereo not given)	PRMT1 inh 38 (no result: TLR4 MyD88 comp) | PRMT1 confirm 69
Cc1cc(C)cc(-n2c(SCC(=O)Nc3cccc(S(=O)(=O)NC4=NCCCCC4)c3)nc3ccccc3c2=O)c1	none
COC(=O)c1ccccc1SC(CC(=O)c1ccccc1)c1ccc(F)cc1 (stereo not given)	PRMT1 inh 43 (no result: TLR4 MyD88 comp) | PRMT1 confirm 48
COC(=O)C1=C(C)N(Cc2cccc(C(F)(F)F)c2)C(=NCc2ccc3c(c2)OCO3)NC1CCc1ccccc1 (stereo not given)	none (no result: NOD2 RIPK2 PPI, TLR9-MyD88 block, TLR4 MyD88 comp, ABHD5 PLIN5 PPI, Exocytosis inh)
CS(=O)(=O)N1N=C(c2cccs2)CC1c1ccco1 (stereo not given)	PRMT1 inh 41 | PRMT1 confirm inactive
Cc1ccc(-n2cc(CNCCc3cscn3)c(-c3ccc(F)cc3)n2)cc1	none
Cc1ccccc1-c1cccc2c3c([nH]c12)[C@@H]1C[C@H]2[C@@H](C(=O)N1CC3)[C@H](C)ON2C	none (no result: NOD2 RIPK2 PPI, TLR9-MyD88 block, TLR4 MyD88 comp, ABHD5 PLIN5 PPI, Exocytosis inh)
Oc1c(CN2CCOCC2)cc(CN2CCOCC2)c(O)c1O	PRMT1 inh 35 (no result: TLR4 MyD88 comp) | PRMT1 confirm 83
CCOC(=O)C1=C(C)N=c2s/c(=C\c3cccc(OCC(=O)O)c3)c(=O)n2C1c1ccccc1 (stereo not given)	PRMT1 inh 32 (no result: TLR4 MyD88 comp) | PRMT1 confirm inactive
